Among the data in PubChem BioAssay (NCI) are growth values, retold here.

Compounds without any hit were thinned out: in the full panel of roughly 83,000, 20% have a hit.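 Interpretation: 100, growth as untreated; towards 0, rising growth inhibition; 0, no net growth; 0 to -100, cell death. Compounds scoring below 10 were considered active.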 The source made the active and inactive calls.

For this test, the system named is SNB-19 CNS. The experiment in a line: NCI-60 one-dose screen, 48 h (100 = growth as untreated, 0 = no growth, -100 = all killed). The note with it: 10 µM unless noted. On the procedure: Growth inhibition of the SNB-19 human tumor cell line is measured as a screen for anti-cancer activity. Cells are grown in 96 well plates and exposed to the test compound for 48 hours. Compounds are tested at a single concentration, which is 10^-5 M for most compounds. The reported endpoint is percent growth (GI% or GIPRCNT), where numbers from 0 - 100% represent growth inhibition, and numbers from -100% - 0 represent cell death. For example, a value of 40 represents 60% growth inhibition. A value of 0 means no net growth occurred over the course of the experiment. A value of -40 indicates 40% of cells at the beginning of the experiment died by the end of the experiment. A value of -100 means all cells are dead at the end of the experiment.
NCI-60 Human Tumor Cell Lines Screen was performed using the standard one-dose NCI protocol, which is described in more detail at https://dtp.cancer.gov/discovery_development/nci-60/default.htm.
Compounds with GIPRCNT values below 10 were considered active. Activity score was based on GIPRCNT using the following formula: […]
Score is 0 for GIPRCNT values of 100 or above, 50 for GIPRCNT values of 0, and 100 for GIPRCNT values of -100.
With `Nc1c(C(=O)Nc2ccccc2)sc2nc3c(cc12)CN(Cc1ccccc1)CC3`, the growth was 76.1% (inactive). `C/C1=C\CCC2(C)OC2CC2CCC(C)(O)C(CC1)C2(C)C` (stereo not given): the growth was 87.7% (inactive). In the case of `COc1cc(Cn2c(-c3nonc3N)nc3ccccc32)ccc1C` it was 53.8% (inactive). In the case of `COc1ccc(/C=C/C(=O)c2ccc(B(O)O)cc2)cc1O` it was 89.2% (inactive); in that of `CCC(=O)Nc1ccccc1C#C/C=C\C#Cc1ccccc1SC`, 79.3% (inactive); in that of `O=c1[nH]c(CN2CCN(c3ccccc3F)CC2)nc2sc3c(c12)CCC3`, 106% (inactive). Consider `CC(=O)Nc1ccc(S(=O)(=O)N2C(=O)CCC2C(=O)Nc2ccc(Br)cc2)cc1` (stereo not given), for which the growth was 46.1% (inactive). In the case of `O=c1[nH]c(-c2cn(-c3ccc(Cl)cc3)nn2)nc2ccccc12` it was 72.8% (inactive). For `Cc1cc2c(C(C)C)c(O)c(O)c(C=NCCCCC(=O)O)c2c(O)c1-c1c(C)cc2c(C(C)C)c(O)c(O)c(C=NCCCCC(=O)O)c2c1O`, the growth is 30.9% (inactive).

Consider `CSc1ccccc1C#C/C=C\C#Cc1ccccc1N1CCCCC1=O`, for which the growth is 111% (inactive). Take `COc1cc(-c2cc(/C=C3\CCCCC3=O)[nH]n2)cc(OC)c1OC`: the growth was 97.5% (inactive). Turning to `CC1CCN(C(=O)CSc2nc3sc4c(c3c(=O)[nH]2)CCCC4)CC1`, the growth was 106% (inactive). To `Cc1ccc(S(=O)(=O)OC2COCOC2C(OS(=O)(=O)c2ccc(C)cc2)C2OCOCC2OS(=O)(=O)c2ccc(C)cc2)cc1` (stereo not given) belongs 108% (inactive); to `Cc1cccc(-n2c(C)nc3ccc(NC(=O)NCCCl)cc3c2=O)c1`, 101% (inactive); to `O=C(O)c1ccc(-n2cc(CNc3ccc(C(F)(F)F)cc3)c(-c3ccccc3)n2)cc1`, 102% (inactive).

With `CCOC(=O)c1cc(/C(=N\O)c2cc(OC)c(OC)c(OC)c2)n2c(C)cccc12`, the growth was 42.5% (inactive). In the case of `COc1ccc(OC)c(NC(=O)c2cc(S(=O)(=O)N3CCc4ccccc43)ccc2OC)c1` it was 75.9% (inactive); in that of `CC1=NN2C(=NC3=C(CCC/C3=C\c3ccc(Cl)cc3)C2c2ccc(Cl)cc2)S1` (stereo not given), 84.3% (inactive); in that of `Cc1ccc(Cn2c(-c3cccs3)nc3ccccc32)cc1`, 95.1% (inactive). To `CCO/C=N/NC(=O)c1ccncc1` belongs 105% (inactive); to `CSc1ccccc1C#C/C=C\C#Cc1ccccc1N1CCCC1=O`, 88.5% (inactive); to `O=C1NCC(c2cc3ccccc3[nH]c2=O)Nc2ccccc21` (stereo not given), 102% (inactive). In the case of `CCSc1nnc(NC(=O)Cc2ccc(Cl)cc2)s1`, the growth was 97.4% (inactive).

Turning to `COc1ccc(/C=C(\C#N)c2ccc([N+](=O)[O-])cc2)c2ccccc12`, the growth was 24.3% (inactive).

With `CC(C(=O)n1cc(-c2ccccc2)c(-c2ccccc2)c1)c1ccccc1` (stereo not given), the growth was 102% (inactive). For `COc1ccc(/C=C/C(=O)/C=C/c2cc3ccc(Cl)cc3[nH]c2=O)cc1`, the growth was 80.9% (inactive). In the case of `C=CCc1cc(Cl)cc2c(OC(C)=O)c(C(C)=O)c(-c3ccccc3)nc12` it was 112% (inactive); in that of `COc1cc(-c2csc(NC(=O)Nc3ccc(Cl)cc3Cl)n2)cc(OC)c1OC`, 41.7% (inactive). In the case of `COc1ccc(C2NC3=C(CCCC3)C(C#N)(C#N)C2(C#N)C#N)cc1` (stereo not given) it was 88.5% (inactive); in that of `C[C@]12CC[C@@H]3c4cc(O)c(O)cc4CC[C@H]3[C@@H]1CC[C@@H]2O`, 66.1% (inactive). Regarding `NC(=O)c1c(NC(=O)c2ccc3c(c2)OCO3)sc2c1CCC(=O)C2`, the growth was 14.3% (inactive).

As to `CCOC(=O)C1=C(CSC(=S)N(C2CCCCC2)C2CCCCC2)N(C)C(=O)NC1c1ccccc1` (stereo not given), the growth was 49.2% (inactive). In the case of `CC[C@]1(O)C[C@@H]2CN(Cc3c([nH]c4ccccc34)[C@@](C(=O)OC)(c3cc4c(cc3OC)N(C)[C@H]3[C@@](O)(C(=O)OC)[C@H](OC(C)=O)[C@]5(CC)[C@@H]6C[C@@H]6CN6CC[C@]43[C@@H]65)C2)C1` it was 51.7% (inactive). In the case of `CCN1C(=O)N[C@H]2[C@@H]3NC(=O)c4ccc(Cl)n4[C@@H]3C[C@]21O` it was -8.44% (active); in that of `CCCCCCOc1ccc(C2(Cl)c3ccccc3N(C)c3ccccc32)cc1`, 47.1% (inactive); in that of `O=C(CCC(=O)OC1CCCC1)OC1CCCC1`, 96.6% (inactive). To `Cc1cc(C(=O)CSc2nc3ccccc3c(=O)[nH]2)c(C)n1C` belongs 95.5% (inactive).

`C=C1C(=O)O[C@H]2[C@H](O)[C@@H](C)CCC/C(C)=C/CC[C@@]3(C)O[C@@H]3C[C@@H]12`: the growth is 88% (inactive). In the case of `COc1cc(/C=C/C(=O)c2ccc(NC(=O)CN3CCN(c4cc5c(cc4F)c(=O)c(C(=O)O)cn5C4CC4)CC3)cc2)cc(OC)c1OC` it was 34.9% (inactive). In the case of `CCN(C(=O)c1cc2ncccc2[nH]1)[C@H]1CCC[C@@H](NCc2cccc(F)c2)C1` it was 98.7% (inactive).
